High-throughput results from PubChem BioAssay.
Compounds with a hit are over-represented: about 4.6% of the library has one in this group of screens.
TRHR ag: agonists of human TRH receptor; TRHR cells, calcium flux fluo-8, FDSS agonist mode; activation, % at 2 µM; hit rate 0.18% among 360,000
Target sequence (P34981 whole entry, looked up): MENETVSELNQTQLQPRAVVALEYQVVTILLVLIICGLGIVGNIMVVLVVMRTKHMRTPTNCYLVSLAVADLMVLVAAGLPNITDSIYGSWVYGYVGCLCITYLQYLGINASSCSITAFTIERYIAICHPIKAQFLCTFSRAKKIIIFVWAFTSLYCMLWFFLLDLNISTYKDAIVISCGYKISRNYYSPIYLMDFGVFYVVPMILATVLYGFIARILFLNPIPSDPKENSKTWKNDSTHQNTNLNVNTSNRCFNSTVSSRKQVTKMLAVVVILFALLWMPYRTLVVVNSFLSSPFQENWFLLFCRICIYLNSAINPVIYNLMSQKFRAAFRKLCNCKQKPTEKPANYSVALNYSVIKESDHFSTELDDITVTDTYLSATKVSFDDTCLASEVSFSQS
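Read-out: compound-evoked intracellular calcium rise in TRHR cells, fluo-8 dye, kinetic FDSS fluorescence at 1 s/cycle following a 10-cycle baseline. Cells cultured overnight before dye loading (30 min–1.5 h, RT).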
D1 ag: human D1 receptor agonism; P21728; hit rate 1% among 360,000; HEK293 T-REx D1 cells, calcium flux, agonist mode; AID 504660; activation, % at 2 µM
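Inducible HEK293 T-REx D1 cells, force-coupled to calcium signalling, were plated at 4000 cells/well with tetracycline and held overnight at 30 C. After no-wash calcium dye loading, compound-evoked calcium rise over 180 s flagged agonists.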
D1 potentiator: potentiators of human D1 dopamine receptor; P21728; HEK293 TREx D1 cells, calcium flux, dopamine EC20 potentiation; potentiation, % at 10 µM; hit rate 0.036% among 360,000; in the data active = potentiation above about 30%
TRHR PAM: TRH receptor (human) allosteric enhancement; P34981; TRHR cells, fluo-8 calcium fluorescence, EC20 TRH enhancement; enhancement, % at 2 µM; hit rate 0.66% among 360,000; in the data active = enhancement above about 30%
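TRHR-expressing cells loaded with fluo-8 calcium dye were read kinetically (ex 480/em 530) during compound addition, then stimulated with an EC20 of TRH (10 nM final). Enhancement of the Gq-mediated intracellular calcium response was scored.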
D1 antagonist: antagonists of human D1 dopamine receptor. HEK293 TREx D1 cells, calcium flux, dopamine EC80; hits give low values. activity change, negative = inhibition, % at 10 µM. hit rate 3.2% among 360,000; in the data active = activity change below about -30%
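Using tetracycline-induced force-coupled D1 Hek293 cells and a calcium dye, signals were followed for 180 s after compound, then for 180 s after EC80 dopamine, to detect inhibitors.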
Numbers stand for hits; . = inactive; / = no result shown; ! = not confirmed by another sample. Cut-off read from the data, not from the text of the source, unless noted: active = activation above about 30%; inactive = the rest.

SMILES	TRHR ag	D1 ag	D1 potentiator	TRHR PAM	D1 antagonist
COc1cccc(Cn2c(=O)n(Cc3ccco3)c(=O)c3oc4ccccc4c32)c1	.	.	.	.	.
CCOc1ccccc1CNC(=O)CCCn1c(=O)c2cccn2c2ccc(F)cc21	.	.	.	.	.
COc1ccc(C2/C=C\CN(C(=O)C3CCCC3)CC(=O)N2Cc2ccc(F)cc2)cc1 (stereo not drawn)	.	.	.	.	-34
Cc1cccc(OCCSc2nc3ccccc3n2CC(=O)N2CCOCC2)c1C	.	.	.	.	.
COc1ccc(Br)cc1CNC(=O)c1cc(=O)[nH]c2ccc(S(=O)(=O)N3CCCCC3)cc12	.	.	.	.	.
CCN(c1ccccc1)S(=O)(=O)c1cccc(C(=O)NCc2ccncc2)c1	.	.	.	31.4	.
CCN(Cc1ccccc1)S(=O)(=O)c1ccc(OC)cc1	.	.	.	.	-34.4
CCOc1ccc(NC(=O)Cn2cc(C(=O)c3ccc(CC)cc3)c(=O)c3cc(C)ccc32)cc1	.	.	.	.	.
CC(C)CC(=O)Nc1nnc(S(=O)(=O)N2CCc3ccccc32)s1	.	.	.	.	-45.7!
Cc1ccccc1C(=O)Nc1sc2c(c1C(=O)N1CCCCC1)CCC(C(C)(C)C)C2 (stereo not drawn)	.	.	.	.	.
Cc1ccc(S(=O)(=O)N2CCCN(C(C)c3nc4ccccc4c(=O)[nH]3)CC2)cc1 (stereo not drawn)	.	.	.	.	-38
Cc1ccc(-c2csc3nc[nH]c(=O)c23)cc1C	.	.	.	.	.
CCOc1ccccc1C(=O)Nc1ccc(S(=O)(=O)Nc2onc(C)c2C)cc1	.	.	.	.	.
COc1ccccc1C(=O)Nc1c(C(=O)c2ccccc2)oc2ccccc12	.	.	.	.	.
CCOc1ccccc1OCCCOc1ccc(C)cc1Br	.	.	.	.	.
Cc1ccc(S(=O)(=O)Nc2ccc3nc(C)sc3c2)cc1	.	.	.	.	-34
Cc1[nH]nc2nc3c(c(OC(=O)c4ccccc4)c12)c(=O)n(C)c(=O)n3C	.	.	/	.	-39
CCc1sc(C(=O)NCCc2ccc(S(N)(=O)=O)cc2)cc1C	.	.	.	.	.
CCOC(=O)N1CCN(Cc2nc3cc(NC(=O)c4ccccc4Cl)ccc3n2C(C)C)CC1	.	.	.	.	.
COc1ccc(CCNc2nc(-c3sc(N)nc3C)cs2)cc1OC	.	.	.	.	-60.6
O=[N+]([O-])c1c(NCCO)cc(N2CCCCCC2)c2nonc12	.	.	.	.	-43.2
Cc1cc(C(=O)N2CCCC(C(=O)c3cccc4ccccc34)C2)nc(C)n1 (stereo not drawn)	.	.	.	.	-61
COc1ccccc1NC(=O)Cn1c(=O)n(CC(=O)NCc2ccccc2Cl)c(=O)c2sccc21	.	.	.	.	.
O=C(CCC(=O)N1CC2CCCN2c2ccccc21)NCc1ccc(Cl)cc1 (stereo not drawn)	.	.	.	.	.
CS(=O)(=O)N1CCN(C(=O)c2ccncc2)CC1	.	.	.	.	.
SMILES	TRHR ag	D1 ag	D1 potentiator	TRHR PAM	D1 antagonist
Cn1c(/C(C#N)=C/c2ccc(O)cc2)nc2ccccc21	.	.	.	.	.
CCCCNC(=O)CSc1nnc(C)c2c(C)n(-c3ccccc3)nc12	.	.	.	.	.
CCOC(=O)C1C(=O)NC(N2CCN(Cc3ccccc3)CC2)=NC1c1ccco1 (stereo not drawn)	.	.	.	.	-36
CC1=CC(C)(C)N(C(=O)CN2C(=O)CCC2=O)c2ccccc21	.	.	.	.	-38
COC(=O)C1=C(C)OC(N)=C(C#N)C1c1ccccc1F (stereo not drawn)	.	.	.	.	.
Cc1cc2c(c(=O)n1Cc1ccc3c(c1)OCO3)C(c1cccnc1)C(C#N)=C(N)O2 (stereo not drawn)	.	.	.	.	-90
O=C(c1ccc2c(c1)OCO2)C1CCCN(C2CCN(CCc3ccccc3)CC2)C1 (stereo not drawn)	.	.	.	.	-32.2
Cc1nc2ccc(NC(=O)c3ccccc3)cc2s1	.	.	.	.	.
CCN(Cc1ccccc1)S(=O)(=O)c1ccc(S(=O)(=O)N2CCN(CCC#N)CC2)cc1	.	.	.	.	-42.5
O=C(Nc1ccc(C(=O)NCCCN2CCN(c3ccccc3)CC2)cc1)C1=CSCCO1	.	35.5	.	.	-38.7
CSc1nc2cc(S(=O)(=O)N3CCOCC3)ccc2s1	.	.	.	.	.
OC(CC#CCN1CCOCC1)(c1ccccc1)c1ccccc1	.	.	.	.	-31
NC(=O)c1c(NC(=O)c2ccncc2)sc2c1CCCCCC2	.	36.7	.	.	.
O=C(c1ccc(NS(=O)(=O)c2ccccc2)cc1)N1CCCC1	.	.	.	.	.
O=C(O)[C@@H]1CSC2(CCSC2)N1 (stereo partly drawn)	.	.	.	.	.
CCCC(=O)Nc1nc2c(s1)CC(C(C)(C)C)CC2 (stereo not drawn)	.	.	.	.	.
COCC(=O)Nc1nnc(-c2ccc(C(C)(C)C)cc2)s1	.	34	.	.	.
O=C(c1ccc(CS(=O)c2ccccc2Cl)o1)N1CCN(c2ccccn2)CC1 (stereo not drawn)	.	.	.	.	-35.7
COc1cc(Cl)c(C)cc1NC(=O)COc1ccccc1[N+](=O)[O-]	.	.	.	32	.
Cc1cc(C(=O)NCCc2ccccc2)ccc1[N+](=O)[O-]	.	.	.	.	.
CC(=O)N1c2ccc(S(=O)(=O)NCC3CCC(C(=O)Nc4cccc(F)c4)CC3)cc2CC1C (stereo not drawn)	.	.	.	.	.
COc1ccc(S(=O)(=O)NCC(c2ccco2)S(=O)(=O)c2ccc(C)cc2)cc1C (stereo not drawn)	.	.	.	.	/
O=C(O)CCC(=O)NNC(=O)c1cccc(Br)c1	.	.	.	.	.
CSCc1ccc(C(=O)NCCSc2ccc(Br)cc2)cc1	.	.	.	.	-37
Cc1cc(C)cc(NC(=O)CCC(=O)N2CCSc3ccccc32)c1	.	.	.	.	-58!
CNC(=S)N(CCc1c(C)[nH]c2ccccc12)Cc1ccco1	.	.	.	.	-38
COc1ccc(C2OCC3(CO2)SC(=O)NC3=O)cc1 (stereo not drawn)	.	.	.	.	-38
O=C(NCc1cccnc1)c1nn(-c2ccccc2F)nc1CO	.	.	.	.	.
O=C(Cn1cnc2c(nnn2Cc2ccc(F)cc2)c1=O)OCc1ccccc1	.	.	.	.	.
